From PubChem BioAssay
VLA-4 inh: inhibition in human VLA-4 binding assay, primary screen, VLA-4 allosteric modulator project, MLPCN library, flow cytometry, VLA-4 expressing cells | 330,000 compounds, 0.2% hits | ligand binding flow cytometry | inhibition, % (about 7 µM as worked out from the volumes in the protocol) | Integrin alpha-4 (Homo sapiens), P13612; in the data active means inhibition above about 50%
DSG3 Ab inh: inhibitors of pemphigus antibody binding to DSG3, primary screen, biochemical, bead-based, flow cytometry, scFv-GFP; Desmoglein-3 (Homo sapiens), P32926; DSG3-coupled beads, scFv-anti-DSG3-GFP binding; hits give low values; binding (percent of control), % at 10 µM; 310,000 compounds, 0.48% hits; AID 588358, 2011;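 active means binding more than 3 SD below its plate's average and above zero; inconclusive means below that plate limit but binding exactly zero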;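 further: hits lower antibody fragment binding to DSG3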
NTR1 ag: agonists of human NTR1, primary screen, imaging, U2OS cells, beta-arrestin-GFP, high content; AID 493036, 2011; 330,000 compounds, 0.17% hits; NTR1-U2OS beta-arrestin-GFP spot imaging, agonist mode; activation, % at 20 µM; Neurotensin receptor type 1 (Homo sapiens), P30989;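 active means activation at or above 40% of the spot to cytoplasm intensity ratio, with at least 20 cells analyzed; inconclusive means wells under 20 cells, flagged as cytotoxic or low count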;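 further: 0% = DMSO without peptide and 100% = 100 nM NTR1 peptide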
Target sequence (P30989 whole entry, looked up): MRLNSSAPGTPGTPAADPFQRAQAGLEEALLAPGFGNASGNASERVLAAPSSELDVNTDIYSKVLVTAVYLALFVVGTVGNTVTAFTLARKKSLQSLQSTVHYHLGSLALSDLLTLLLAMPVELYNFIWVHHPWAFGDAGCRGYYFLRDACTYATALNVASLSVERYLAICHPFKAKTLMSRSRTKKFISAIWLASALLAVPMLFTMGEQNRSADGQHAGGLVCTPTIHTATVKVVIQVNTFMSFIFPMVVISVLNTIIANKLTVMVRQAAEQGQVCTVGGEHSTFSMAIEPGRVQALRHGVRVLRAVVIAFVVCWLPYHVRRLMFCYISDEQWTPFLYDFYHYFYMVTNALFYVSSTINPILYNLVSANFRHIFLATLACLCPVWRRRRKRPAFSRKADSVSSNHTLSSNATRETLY
AI-2 QS modul: Vibrio harveyi AI-2 quorum sensing modulators, primary screen, JMH597 strain, luminescence/OD600 ratio. activity change, % at 7.5 µM. Vibrio harveyi JMH597 AI-2 luminescence/OD600 ratio, 9 h; hits give low values; strain lacks LuxN and CqsS sensors; 0 = neutral-control median. AID 2094, 2009. 300,000 compounds, 0.4% hits; in the data active means activity change below about -75%, passing the limit was not always enough; inconclusive means no clear call, values can overlap the other calls;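 further: luminescence divided by OD600 gain over 9 h not by final OD600 alone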
JMH597 growth: Vibrio harveyi growth inhibition, confirmation, counter-screen for AI-2 quorum sensing project, JMH597 strain, OD600 absorbance; shares compounds with AI-2 QS modul; 9 h; lacks LuxN and CqsS sensors; growth inhibition, % at 7.5 µM; 750 compounds, 1% hits;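 active means every replicate shows growth inhibition above 50%; inconclusive means at least half, but not all, replicates pass that cutoff; inactive means fewer than half of replicates pass it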
BB721 const-QS lum: luminescence inhibition in constitutive-on V. harveyi, confirmation, counter-screen for LuxS inhibitor project, strain BB721, luminescence readout. AID 2727, 2010. inhibition, % at 7.5 µM. Vibrio harveyi BB721 luminescence, 9 h. 750 compounds, 95% hits. shares compounds with AI-2 QS modul;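 active means inhibition above about 80% in every replicate, not just on average, limit read from the data; inconclusive means at least half of replicates past the limit, but not all; inactive means fewer than half of replicates past the limit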
BB721 growth rt: growth inhibition of V. harveyi BB721, confirmation, cytotoxicity control for AI-2 quorum sensing inhibitors, strain BB721, absorbance OD600. growth inhibition, % at 7.5 µM. Vibrio harveyi BB721 growth, 9 h. 750 compounds, 3% hits. shares compounds with AI-2 QS modul;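 active means every replicate shows growth inhibition above 50%; inconclusive means at least half but not all replicates above 50% inhibition; inactive means under half of replicates above 50% inhibition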
AI-2 QS JMH597: Vibrio harveyi AI-2 signaling luminescence modulation – JMH597 strain, confirmation; inhibition, % at 7.5 µM; Vibrio harveyi JMH597 AI-2 quorum sensing luminescence, 9 h; luxN and CqsS knockout, AI-2 only; AID 2736, 2010; 750 compounds, 97% hits; shares compounds with AI-2 QS modul;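 active means every replicate shows more than 75% inhibition of signal versus neutral control wells; inconclusive means half to three quarters of replicates exceed 75% inhibition; inactive means fewer than half of replicates exceed 75% inhibition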
Active calls of the source: *; ? = inconclusive; · = no result shown. The list is not random: actives were taken first. Their share in the collection is about 1.1%.

SMILES	VLA-4 inh	DSG3 Ab inh	NTR1 ag	AI-2 QS modul	others
CN1C(=O)/C(=C/C=C/c2ccco2)C(=O)NC1=S	-9	19*	1	9
O=c1[nH]c(=O)n(-c2ccc(Cl)cc2)c(O)c1C=Nc1ccc(S(=O)(=O)Nc2nccs2)cc1	3	126	2	-78*
CCCOC(=O)c1ccc(-[n+]2c(-c3ccccc3)cc(-c3ccccc3)cc2-c2ccccc2)cc1	27	106	40*	44
Cc1ccc([C@@H]2C[C@H]3[C@@H](CN2S(=O)(=O)c2ccc(Cl)cc2)C(=O)C[C@@H](c2ccccc2F)N3S(=O)(=O)c2ccc(C)cc2)cc1	·	99	·	·
O=C(O)CCC(=O)NCCC1=c2ccccc2=N/C1=C\c1c(O)n(Cc2ccc(F)cc2)c(=S)[nH]c1=O	0	67*	1	38
CC(O)C1C=CC=CC(=O)OC2CC3OC4C5OC5(C)C(O)CC4(COC(=O)C(O)C(C)CCO1)C2(C)C31CO1 (stereo not given)	·	74*	·	·
Cc1cc(C(=O)OCC(=O)Nc2ccc(F)cc2)c(C)n1C1CC1	2	?	0	·
CC(=O)Nc1ccccc1C(=O)OCc1cccc(F)c1	56*	122	2	4
CC(=O)Nc1ccccc1C(=O)OCc1ccc(C(=O)c2ccccc2)cc1	·	108	0	-6
CCC(CO)(C(=O)OC1CC2CCC(C1)N2C)c1ccccc1 (stereo not given)	-2	98	-1	5
CCOP(=O)(OCC)C(NC(=O)c1cccc([N+](=O)[O-])c1)C(Cl)(Cl)Cl (stereo not given)	-5	83*	0	-1
COC(=O)C1=C(c2ccc(F)cc2OCc2ccccc2)C[C@@H]2CC[C@H]1N2C(=O)N1CCC(O)(c2ccc(Cl)cc2)CC1	1	102	2	·
O=C(CCNC(=O)N1C[C@H]2C[C@@H](C1)c1cccc(=O)n1C2)Nc1ccc(F)cc1	19	80*	6	21
C[N+]1(C)C2CCC1CC(OC(=O)c1ccco1)C2 (stereo not given)	-9	87	0	9
O=C1CC=C2C3CC4N(CCC45c4ccccc4N1C25)CC3=CCO (stereo not given)	·	97	·	·
C=C(C=O)CC1CC(O)[C@]2(C)OC3C[C@@H]4OC5C[C@]6(C)O[C@]7(C)CCC8OC9C[C@]%10(C)OC(/C(C)=C\CO)C(O)CC%10OC9CC(C)C8OC7CC6O[C@]5(C)C/C=C\C4OC3CC2O1 (stereo not given in full)	2	107	-2	·
Cc1nc2c(=O)n(C)c(=O)nc-2n(C)n1	4	82	0	-95*
CN1CCCC1CCOC(C)(c1ccccc1)c1ccc(Cl)cc1 (stereo not given)	·	109	·	·
COC(=O)C(O)(c1ccc(NC(=O)Oc2ccccc2)cc1)C(F)(F)F (stereo not given)	4	96	0	-76*
CCCCCCCCn1sccc1=O	36	87*	24	·
O=C1NC(=O)C(=Cc2ccc(-c3ccc(Cl)cc3)o2)C(=O)N1	26	72*	41*	?
CNc1cc(Cl)c2nonc2c1[N+](=O)[O-]	·	103	·	-90*
CN1CCN(CCC(=O)OC2CC3CCC(C2)N3C)CC1 (stereo not given)	12	112	-1	21
O=C(COC(=O)Cc1ccccc1)Nc1ccc(SC(F)F)cc1	0	102	-1	-91*	JMH597 growth=30;BB721 const-QS lum=94*;BB721 growth rt=-39;AI-2 QS JMH597=99*
CN1C(=O)C(=Cc2ccc(Sc3ccccc3)o2)C(=O)N(C)C1=O	2	90	2	19
SMILES	VLA-4 inh	DSG3 Ab inh	NTR1 ag	AI-2 QS modul	others
CCC1(c2ccc(-c3ccccc3)cc2)C(=O)NC(=O)NC1=O	-2	110	0	-90*	JMH597 growth=26;BB721 const-QS lum=98*;BB721 growth rt=40;AI-2 QS JMH597=98*
CCN(CC)c1ccc(N=Cc2c(O)n(Cc3ccco3)c(=O)[nH]c2=O)cc1	3	·	6	7
CC1Oc2cc3c(-c4c(O)cc(O)c5c(O)c6c(cc45)OC(C)C(C)C6=O)c(O)cc(O)c3c(O)c2C(=O)C1C (stereo not given)	10	·	4	-89*
COc1ccc(-n2c(CN3CCOCC3)nc3ccccc3c2=O)c(OC)c1	7	130	-2	6
CC1(C)C(C(=O)N2CCN(c3ccc(Cl)cc3)CC2)C1(C)C	9	101	2	31
CCC1(c2ccccc2)C(=O)NC(=O)NC1=O	36	101	0	·
O=C(N/N=C/c1c(O)n(Cc2ccc(F)cc2)c(=O)[nH]c1=O)c1ccccc1	-2	103	0	33
O=C1CC=C2C3CC4N(CCC45c4cc(O)c(O)cc4N1C25)CC3=CCBr (stereo not given)	·	54*	·	·
NC(=O)c1ccc(N=Cc2c(O)n(Cc3ccco3)c(=O)[nH]c2=O)cc1	2	79*	0	16
COC(=O)C1=C(c2ccc(F)cc2F)C[C@@H]2CC[C@H]1N2C(=O)NCc1ccco1	5	97	0	·
O=c1[nH]c(O)c(/C=C2/C=CC(c3cc(Cl)ccc3Cl)=N2)c(=O)[nH]1	-33	94	46*	28
Cc1nc(N2CCN(Cc3ccc4c(c3)OCO4)CC2)[nH]c(=O)c1C	·	95	0	8
CN1CCC(N(C)c2ccc(C(N)=O)cc2[N+](=O)[O-])CC1	5	113	1	49
O=C(c1ccc(-c2ccccc2)cc1)C1CCCN(Cc2ccn[nH]2)C1 (stereo not given)	13	103	2	-84*	JMH597 growth=3;BB721 const-QS lum=84*;BB721 growth rt=14;AI-2 QS JMH597=91*
CN(C)S(=O)(=O)c1cc(NC(=O)COC(=O)Cc2ccccc2)ccc1Cl	21	88*	-1	-49
C[C@@H]1CN([C@H](C)CO)C(=O)c2c(c3ccccc3n2C)-c2ccccc2CO[C@H]1CN(C)Cc1ccc2c(c1)OCCN2C	·	102	·	·
COc1cc(OC)c(OC)cc1CNCCc1ccc2c(c1)OCO2	7	116	0	25
COc1ccccc1N1CCN(Cc2cccc(Br)c2)CC1	-1	124	0	16
